BoNT A protease = blocks Botulinum neurotoxin A light chain protease | multiplex microsphere protease substrate cleavage, flow cytometry | inhibition, % at 10 µM | hit rate 0.17% among 360,000; note: plate controls were buffer without enzyme for full effect and enzyme alone for no effect
SARS 3CLpro inh = SARS-CoV 3CLpro protease inhibition | hit rate 0.14% among 290,000 | inhibition, % at 6 µM | P0C6X7 | recombinant SARS-CoV 3CLpro, quenched FRET peptide cleavage; in the data active = inhibition above about 12%
BoNT F protease = inhibitors of Botulinum neurotoxin F light chain protease | hit rate 0.22% among 360,000 | Multiplex microsphere protease cleavage assay, flow cytometry | inhibition, % at 10 µM; in the data active = inhibition above about 35%, passing the limit was not always enough; inconclusive = no clear call, values can overlap the other calls; note: plate controls were buffer without enzyme for full effect and enzyme alone for no effect
Autofluor counter = flagged as autofluorescent in microsphere protease counterscreen. compound autofluorescence counterscreen, microsphere flow cytometry; hits give high values. fluorescence intensity (test concentration not listed). hit rate 3.1% among 360,000. AID 624483; in the data active = fluorescence intensity above about 16000; inconclusive = no clear call, values can overlap the other calls
CCHFV vOTU inh = blocks the CCHF virus ovarian tumor domain protease; CCHFV vOTU protease, Pep-AMC fluorescence; inhibition, % at 11.5 µM; hit rate 0.55% among 370,000; in the data active = inhibition above about 30%; note: 0% = vehicle wells with enzyme and 100% = no enzyme wells
Anthrax LF prot = blocks Bacillus anthracis lethal factor protease | inhibition, % at 10 µM | P15917 | hit rate 0.12% among 360,000 | multiplex microsphere protease cleavage assay, LF; note: plate controls were buffer without enzyme for full effect and enzyme alone for no effect
Target sequence (P15917 whole entry, looked up): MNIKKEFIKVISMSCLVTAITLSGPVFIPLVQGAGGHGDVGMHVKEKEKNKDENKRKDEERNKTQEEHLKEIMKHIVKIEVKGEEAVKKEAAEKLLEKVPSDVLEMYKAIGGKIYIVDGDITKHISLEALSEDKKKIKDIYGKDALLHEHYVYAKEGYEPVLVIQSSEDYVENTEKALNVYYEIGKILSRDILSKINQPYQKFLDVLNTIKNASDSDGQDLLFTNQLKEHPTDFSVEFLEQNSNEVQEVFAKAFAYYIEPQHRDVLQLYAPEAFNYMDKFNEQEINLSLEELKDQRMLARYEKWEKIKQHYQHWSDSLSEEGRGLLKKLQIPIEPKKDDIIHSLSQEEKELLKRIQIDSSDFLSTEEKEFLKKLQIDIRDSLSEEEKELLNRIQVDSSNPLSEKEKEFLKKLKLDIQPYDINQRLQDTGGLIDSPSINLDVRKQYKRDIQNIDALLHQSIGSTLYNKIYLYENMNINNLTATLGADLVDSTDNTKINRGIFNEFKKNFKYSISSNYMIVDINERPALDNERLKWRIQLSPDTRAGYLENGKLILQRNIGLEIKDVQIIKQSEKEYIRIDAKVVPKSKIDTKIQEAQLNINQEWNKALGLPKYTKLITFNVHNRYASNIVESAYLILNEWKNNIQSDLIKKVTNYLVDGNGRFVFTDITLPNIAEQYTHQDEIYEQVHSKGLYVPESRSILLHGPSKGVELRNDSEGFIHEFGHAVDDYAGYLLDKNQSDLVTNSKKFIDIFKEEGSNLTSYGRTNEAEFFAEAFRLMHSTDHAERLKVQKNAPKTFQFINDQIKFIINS
* = called active by the depositor. Hits are enriched below; roughly 3.9% of the tested compounds scored in any of these assays. Cut-off read from the data, not from the text of the source, unless noted: active = inhibition above about 30%; inconclusive = no clear call, values can overlap the other calls; inactive = below that.

Results for Cc1cc(NC(NC(=O)c2ccco2)(C(F)(F)F)C(F)(F)F)no1 ?
BoNT A protease: -2; SARS 3CLpro inh: -1; BoNT F protease: -4; Autofluor counter: 17442*; CCHFV vOTU inh: 2; Anthrax LF prot: 0

Results for N#Cc1sc2nc(-c3ccccc3)cc(-c3ccco3)c2c1N ?
BoNT A protease: 13; SARS 3CLpro inh: -2; BoNT F protease: -14; Autofluor counter: 4421; CCHFV vOTU inh: 59*; Anthrax LF prot: 5

How did COc1ccc(CCn2c(O)c(C=NCc3ccc4c(c3)OCO4)c(=O)[nH]c2=O)cc1OC do in these assays?
BoNT A protease: -1; SARS 3CLpro inh: 2; BoNT F protease: 0; Autofluor counter: 9798; CCHFV vOTU inh: 0; Anthrax LF prot: 12

How did C=CCN1CC(c2nc3ccccc3n2Cc2cccc3ccccc23)CC1=O (centres undefined) do in these assays?
BoNT A protease: -1; SARS 3CLpro inh: -4; BoNT F protease: -3; Autofluor counter: 19853*; CCHFV vOTU inh: -2; Anthrax LF prot: -1

What do the screens show for `COCCCNC(=O)CSc1nc2ccccc2c(=O)n1CCCN1CCCCC1`?
BoNT A protease: -1; SARS 3CLpro inh: -1; BoNT F protease: 4; Autofluor counter: 4142; CCHFV vOTU inh: -13; Anthrax LF prot: 1

How did Cc1cc(/C=C2\Sc3ccccc3N2C)cc(C)[n+]1CC1CCCO1 (centres undefined) do in these assays?
BoNT A protease: 42*; SARS 3CLpro inh: 2; BoNT F protease: 1; Autofluor counter: 5172; CCHFV vOTU inh: 17; Anthrax LF prot: 15

What do the screens show for `COc1cccc(N=c2oc3ccccc3cc2-c2nc3ccccc3[nH]2)c1`?
BoNT A protease: 1; SARS 3CLpro inh: -1; BoNT F protease: 54*; Autofluor counter: inconclusive; CCHFV vOTU inh: -3; Anthrax LF prot: 1

What do the screens show for `C/C=C(\C)CN1CCN(c2cccc(C)c2C)CC1`?
BoNT A protease: -2; SARS 3CLpro inh: -3; BoNT F protease: -6; Autofluor counter: 9505; CCHFV vOTU inh: 3; Anthrax LF prot: -4

What do the screens show for `CCCCCc1ccc(NC(=O)OCCCN2CCC3(CCC(c4ccccc4)CC3)C2=O)cc1` (centres undefined)?
CCHFV vOTU inh: 13

What do the screens show for `CCN(CC)C(=O)CC[C@H]1CC[C@]2(CCCN(Cc3ccccn3)C2)O1`?
CCHFV vOTU inh: 2

What do the screens show for `CNC(=S)N(Cc1ccco1)Cc1cc2cc(OC)ccc2[nH]c1=O`?
BoNT A protease: 0; SARS 3CLpro inh: -1; BoNT F protease: -6; Autofluor counter: 3179; CCHFV vOTU inh: 8; Anthrax LF prot: 4

How did O=C(NCc1ccco1)C1Cc2ccccc2CN1S(=O)(=O)c1ccccc1F (centres undefined) do in these assays?
BoNT A protease: -2; SARS 3CLpro inh: -2; BoNT F protease: -3; Autofluor counter: 23284*; CCHFV vOTU inh: 11; Anthrax LF prot: 2

Results for CC(=O)c1ccc(-c2cc(C(C)=O)c3n(c2=O)CCC3)cc1 ?
CCHFV vOTU inh: -85

How did COc1ccc(S(=O)(=O)NCCCCCC(=O)NCCCN2CCOCC2)cc1 do in these assays?
BoNT A protease: 3; SARS 3CLpro inh: 2; BoNT F protease: 2; Autofluor counter: 20933*; Anthrax LF prot: -2

What do the screens show for `O=C(Nc1ccn(Cc2c(F)c(F)c(F)c(F)c2F)n1)c1ccc(COc2ccccc2Cl)cc1`?
BoNT A protease: -4; SARS 3CLpro inh: -1; BoNT F protease: -8; Autofluor counter: 25404*; CCHFV vOTU inh: -14; Anthrax LF prot: -3

Results for CC1(C)NC(=O)N(CN2C(=O)NC(C)(C)C2=O)C1=O ?
BoNT A protease: 0; SARS 3CLpro inh: -8; BoNT F protease: 0; Autofluor counter: 9110; CCHFV vOTU inh: 9; Anthrax LF prot: -14

How did COc1ccc(Br)c(C(=O)N(C)CC(=O)Nc2ccc(N3CCOCC3)cc2)c1 do in these assays?
BoNT A protease: -64; BoNT F protease: -105; Autofluor counter: 21018*; CCHFV vOTU inh: 23; Anthrax LF prot: -17

How did CCOc1cc2[nH]c(=S)n(CCOC)c(=O)c2cc1OCC do in these assays?
BoNT A protease: -1; SARS 3CLpro inh: -2; BoNT F protease: -2; Autofluor counter: 22228*; CCHFV vOTU inh: -5; Anthrax LF prot: -4

How did N=c1ncn(CC(O)CN2CCOCC2)c2nc(N3CCOCC3)[nH]c12 (centres undefined) do in these assays?
BoNT A protease: 0; SARS 3CLpro inh: -5; BoNT F protease: 1; Autofluor counter: 22533*; CCHFV vOTU inh: -4; Anthrax LF prot: -6

What do the screens show for `CC(C)C[C@@H]1COc2cccc(F)c2S(=O)(=O)N1C`?
CCHFV vOTU inh: 0

Assay outcomes from PubChem BioAssay.
